Test results: PubChem BioAssay (NCI)
Compounds without any hit were thinned out: in the full panel of roughly 79,000, 15% have a hit. Active and inactive are the calls of the source. Cut-off read from the data, not from the text of the source: active = growth inhibition above about 70%; inactive = the rest.

Columns and labels:
[1] = NCI Yeast Anticancer Drug Screen. Data for the rad52 strain (AID 147);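 note: 0% = growth of vehicle-treated control cultures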; conditions: S. cerevisiae rad52 mutant growth inhibition, hits give high values
Procedure, shortened: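 Vehicle-treated cultures served as the reference for growth inhibition of compound-exposed yeast bearing a DNA repair mutation.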

[2] = NCI Yeast Anticancer Drug Screen. Data for the wt1 strain (AID 149);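 note: 0% = growth of vehicle-treated wt1 cultures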; conditions: S. cerevisiae wt1 strain (SPY 50644) growth inhibition, hits give high values
Procedure, shortened: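 Each compound is tested on wt1 yeast and the loss of growth versus vehicle gives the inhibition value.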

[3] = NCI Yeast Anticancer Drug Screen. Data for the rad50EPP+ strain (AID 151);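 note: 0% = growth of vehicle-treated control cultures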; conditions: S. cerevisiae rad50 mutant strain, hits give high values
Procedure, shortened: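 In this screen, rad50EPP+ yeast were exposed to compounds. Growth inhibition was scored against vehicle-treated controls.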

[4] = NCI Yeast Anticancer Drug Screen. Data for the mgt1 strain (AID 153); conditions: S. cerevisiae mgt1 mutant growth inhibition, hits give high values
Procedure, shortened: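 mgt1 strain exposed; growth vs vehicle control recorded as inhibition.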

[5] = NCI Yeast Anticancer Drug Screen. Data for the rad50 strain (AID 155);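 note: 0% = growth of vehicle-only cultures of the same strain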; conditions: S. cerevisiae rad50 strain growth inhibition, hits give high values
Procedure, shortened: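 Vehicle-treated cultures provide the reference for the growth inhibition reported for compound-exposed, repair-deficient yeast.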

[6] = NCI Yeast Anticancer Drug Screen. Data for the mec2-1 strain (AID 157); conditions: S. cerevisiae mec2-1 strain, hits give high values
Procedure, shortened: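 Vehicle-treated cultures served as reference for growth inhibition of compound-exposed mec2-1 yeast.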

[7] = NCI Yeast Anticancer Drug Screen. Data for the rad14 strain (AID 159);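 note: 0% = growth of vehicle-treated control cultures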; conditions: S. cerevisiae rad14 strain growth inhibition, hits give high values
Procedure, shortened: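 Inhibition of growth is reported for a repair-deficient yeast mutant following compound treatment, calculated relative to cultures that received vehicle.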

[8] = NCI Yeast Anticancer Drug Screen. Data for the sgs1 mgt1 strain (AID 161);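 note: 0% = growth of cultures given vehicle only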; conditions: S. cerevisiae sgs1 mgt1 strain, hits give high values
Procedure, shortened: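 Genetically altered yeast, compound exposure, growth inhibition relative to vehicle.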

[9] = NCI Yeast Anticancer Drug Screen. Data for the CLN2oe strain (AID 163);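 note: 0% = growth of vehicle-only control cultures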; conditions: S. cerevisiae CLN2oe strain, hits give high values
Procedure, shortened: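 Inhibition relative to vehicle-treated yeast is reported. Cells: strain with genetic alteration in cell-cycle control, grown with compound.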

[10] = NCI Yeast Anticancer Drug Screen. Data for the cln2 rad14 strain (AID 165);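 note: 0% = growth equal to vehicle treated cultures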; conditions: S. cerevisiae cln2 rad14 strain, hits give high values
Procedure, shortened: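 Each compound was tested on cln2 rad14 yeast. Inhibition of growth was calculated against vehicle-exposed controls.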

[11] = NCI Yeast Anticancer Drug Screen. Data for the bub3 strain (AID 167); conditions: S. cerevisiae bub3 mutant strain, hits give high values
Procedure, shortened: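 Mutant yeast screening strain plus compound; vehicle-treated cultures serve as the 0% inhibition reference.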

[12] = NCI Yeast Anticancer Drug Screen. Data for the wt2 strain (AID 169); conditions: S. cerevisiae wt2 strain growth inhibition, hits give high values
Procedure, shortened: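 Inhibition of yeast growth was determined after compound treatment, normalised to controls receiving only vehicle.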

[13] = NCI Yeast Anticancer Drug Screen. Data for the mlh1 strain (AID 171);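 note: 0% = growth of vehicle-treated control cultures of the same strain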; conditions: S. cerevisiae mlh1 strain growth inhibition, hits give high values
Procedure, shortened: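 Vehicle-normalised growth inhibition of a repair- or checkpoint-altered yeast strain following compound treatment.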

[14] = NCI Yeast Anticancer Drug Screen. Data for the sgs1 strain (AID 173);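 note: 0% = growth of vehicle-only control cultures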; conditions: S. cerevisiae sgs1 mutant, hits give high values
Procedure, shortened: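 Screen format: yeast with repair or checkpoint alterations, compound exposure, growth read relative to vehicle.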

[15] = NCI Yeast Anticancer Drug Screen. Data for the mlh1 rad18 strain (AID 175); conditions: S. cerevisiae mlh1 rad18 strain growth inhibition, hits give high values
Procedure, shortened: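 Vehicle-treated cultures served as the reference for growth inhibition in a yeast strain carrying DNA damage repair alterations exposed to each compound.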

[16] = NCI Yeast Anticancer Drug Screen. Data for the rad18 strain (AID 177); conditions: S. cerevisiae rad18 mutant growth inhibition, hits give high values
Procedure, shortened: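 Test articles were incubated with altered yeast defective in DNA damage repair. Results are given as inhibition of growth versus vehicle.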

[17] = at 5.0 µM (retest, dose inferred, filed as 0.5)
[18] = at 50.0 µM (retest, dose inferred, filed as 5.0)

Measured: growth inhibition

O=[N+]([O-])c1cc(S(=O)(=O)F)ccc1Cl
active: [1]; at 33.0 µM 94% | [1]; at 100.0 µM 98% | [2]; at 33.0 µM 93% | [2]; at 100.0 µM 99% | [3]; at 33.0 µM 82% | [3]; at 100.0 µM 99% | [4]; at 33.0 µM 93% | [4]; at 100.0 µM 99% | [5]; at 33.0 µM 94% | [5]; at 50.0 µM 92.5% | [5]; at 100.0 µM 100% | [6]; at 33.0 µM 95% | [6]; at 50.0 µM 94.5% | [6]; at 100.0 µM 100% | [7]; at 33.0 µM 94% | [7]; at 100.0 µM 99% | [8]; [18] 100% | [8]; at 50.0 µM 93.4% | [9]; at 33.0 µM 93% | [9]; at 100.0 µM 98% | [10]; [18] 100% | [10]; at 50.0 µM 92.4% | [11]; at 33.0 µM 90% | [11]; [18] 99% | [11]; at 50.0 µM 93.2% | [11]; at 100.0 µM 98% | [12]; at 33.0 µM 85% | [12]; at 100.0 µM 98% | [13]; at 33.0 µM 95% | [13]; at 100.0 µM 99% | [14]; at 33.0 µM 97% | [14]; at 100.0 µM 98% | [15]; at 50.0 µM 92.8% | [16]; at 33.0 µM 92% | [16]; at 100.0 µM 99%
inactive: [1]; at 1.2 µM 20% | [1]; at 3.7 µM 24% | [1]; at 11.0 µM 49% | [2]; at 1.2 µM 27% | [2]; at 3.7 µM 28% | [2]; at 11.0 µM 9% | [3]; at 1.2 µM 13% | [3]; at 3.7 µM 20% | [3]; at 11.0 µM 47% | [4]; at 1.2 µM 11% | [4]; at 3.7 µM 20% | [4]; at 11.0 µM 18% | [5]; at 1.2 µM 18% | [5]; at 3.7 µM 20% | [5]; [17] 51% | [5]; at 11.0 µM 38% | [5]; [18] 57% | [6]; at 1.2 µM 27% | [6]; at 3.7 µM 25% | [6]; [17] 50% | [6]; at 11.0 µM 35% | [6]; [18] 62% | [7]; at 1.2 µM 1% | [7]; at 3.7 µM -6% | [7]; at 11.0 µM 7% | [8]; [17] 11% | [9]; at 1.2 µM 26% | [9]; at 3.7 µM 20% | [9]; at 11.0 µM 39% | [10]; [17] 27% | [11]; at 1.2 µM -10% | [11]; at 3.7 µM -6% | [11]; [17] 39% | [11]; at 11.0 µM 1% | [12]; at 1.2 µM -11% | [12]; at 3.7 µM -4% | [12]; at 11.0 µM 17% | [13]; at 1.2 µM 15% | [13]; at 3.7 µM 19% | [13]; at 11.0 µM 29% | [14]; at 1.2 µM 6% | [14]; at 3.7 µM 13% | [14]; at 11.0 µM 50% | [15]; [17] 32% | [15]; [18] 54% | [16]; at 1.2 µM 4% | [16]; at 3.7 µM 15% | [16]; at 11.0 µM 30%

C[C@@]12CCC(=O)C=C1CC[C@H]1C2=CC[C@]2(C)C1CC[C@@]2(C)O (stereo partly specified)
active: [1]; at 100.0 µM 91% | [2]; at 100.0 µM 91% | [4]; at 33.0 µM 86% | [4]; at 100.0 µM 96% | [5]; at 50.0 µM 74.2% | [5]; at 100.0 µM 85% | [6]; at 33.0 µM 85% | [6]; [18] 82% | [6]; at 100.0 µM 96% | [7]; at 33.0 µM 70% | [7]; at 100.0 µM 92% | [8]; [18] 78% | [8]; at 50.0 µM 77.5% | [9]; at 33.0 µM 75% | [9]; at 100.0 µM 93% | [11]; at 33.0 µM 80% | [11]; at 50.0 µM 75.5% | [11]; at 100.0 µM 96% | [12]; at 100.0 µM 92% | [13]; at 100.0 µM 90% | [14]; at 33.0 µM 72% | [14]; at 100.0 µM 91% | [16]; at 33.0 µM 76% | [16]; at 100.0 µM 92%
inactive: [1]; at 1.2 µM -12% | [1]; at 3.7 µM -3% | [1]; at 11.0 µM -4% | [1]; at 33.0 µM 69% | [2]; at 1.2 µM -13% | [2]; at 3.7 µM -26% | [2]; at 11.0 µM -23% | [2]; at 33.0 µM 54% | [3]; at 1.2 µM -1% | [3]; at 3.7 µM -6% | [3]; at 11.0 µM -8% | [3]; at 33.0 µM -12% | [3]; at 100.0 µM 1% | [4]; at 1.2 µM 12% | [4]; at 3.7 µM 19% | [4]; at 11.0 µM 38% | [5]; at 1.2 µM 1% | [5]; at 3.7 µM 7% | [5]; [17] 27% | [5]; at 11.0 µM 5% | [5]; at 33.0 µM 63% | [5]; [18] 60% | [6]; at 1.2 µM 8% | [6]; at 3.7 µM 10% | [6]; [17] 44% | [6]; at 11.0 µM 15% | [6]; at 50.0 µM 66.5% | [7]; at 1.2 µM -22% | [7]; at 3.7 µM -25% | [7]; at 11.0 µM -10% | [8]; [17] -27% | [9]; at 1.2 µM 32% | [9]; at 3.7 µM -2% | [9]; at 11.0 µM 0% | [10]; [17] 46% | [10]; [18] 30% | [10]; at 50.0 µM 56.9% | [11]; at 1.2 µM -1% | [11]; at 3.7 µM 19% | [11]; [17] -28% | [11]; at 11.0 µM 28% | [11]; [18] 54% | [12]; at 1.2 µM -26% | [12]; at 3.7 µM -19% | [12]; at 11.0 µM -18% | [12]; at 33.0 µM 64% | [13]; at 1.2 µM -27% | [13]; at 3.7 µM -11% | [13]; at 11.0 µM 4% | [13]; at 33.0 µM 63% | [14]; at 1.2 µM 1% | [14]; at 3.7 µM -6% | [14]; at 11.0 µM 14% | [15]; [17] 25% | [15]; [18] 58% | [15]; at 50.0 µM 50.5% | [16]; at 1.2 µM -2% | [16]; at 3.7 µM 0% | [16]; at 11.0 µM 10%

CCC1(O)C(=O)OCc2c1cc1n(c2=O)Cc2cc3cc(Cl)ccc3nc2-1 (stereo unspecified)
inactive: [2]; at 1.2 µM 3% | [2]; at 3.7 µM 0% | [2]; at 11.0 µM 16% | [2]; at 33.0 µM 43% | [2]; at 100.0 µM 65% | [4]; at 1.2 µM 13% | [4]; at 3.7 µM 19% | [4]; at 11.0 µM 30% | [4]; at 33.0 µM 57% | [4]; at 100.0 µM 67% | [6]; at 1.2 µM 60% | [7]; at 1.2 µM 12% | [7]; at 3.7 µM 19% | [7]; at 11.0 µM 35% | [7]; at 33.0 µM 59% | [7]; at 100.0 µM 69% | [8]; [17] 62% | [8]; at 50.0 µM 40.2% | [9]; at 1.2 µM 6% | [9]; at 3.7 µM 14% | [9]; at 11.0 µM 33% | [9]; at 33.0 µM 47% | [9]; at 100.0 µM 59% | [10]; [17] 24% | [10]; [18] 48% | [10]; at 50.0 µM 45.9% | [11]; at 1.2 µM -6% | [11]; at 3.7 µM 6% | [11]; [17] -2% | [11]; at 11.0 µM 24% | [11]; at 33.0 µM 44% | [11]; [18] 31% | [11]; at 50.0 µM -5.7% | [11]; at 100.0 µM 62%
active: [1]; at 1.2 µM 94% | [1]; at 3.7 µM 95% | [1]; at 11.0 µM 95% | [1]; at 33.0 µM 95% | [1]; at 100.0 µM 92% | [3]; at 1.2 µM 92% | [3]; at 3.7 µM 93% | [3]; at 11.0 µM 94% | [3]; at 33.0 µM 92% | [3]; at 100.0 µM 88% | [5]; at 1.2 µM 96% | [5]; at 3.7 µM 94% | [5]; [17] 97% | [5]; at 11.0 µM 95% | [5]; at 33.0 µM 93% | [5]; [18] 92% | [5]; at 50.0 µM 93.7% | [5]; at 100.0 µM 78% | [6]; at 3.7 µM 88% | [6]; [17] 87% | [6]; at 11.0 µM 93% | [6]; at 33.0 µM 92% | [6]; [18] 88% | [6]; at 50.0 µM 92.7% | [6]; at 100.0 µM 89% | [8]; [18] 84%
